Test results as given in PubChem BioAssay AID1159580 (chemical genetic matrix, 2015).
Screen size: about 5,500 compounds; about 2,000 (36%) were called active. Not shown: some 18% with an inconclusive outcome. Cut-off read from the data, not from the text of the source: active = normalized growth mostly below about 0.91 (no sharp cut-off); inconclusive = no clear call, values can overlap the other calls; inactive = mostly above about 0.92. The list shows a part of the results.

Experiment: chemical genetic growth profiling, strain panel (AID 1159580);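 note: tested at 20 µM; growth read once vehicle control cultures reached saturation at 30 °C; 1 = growth at the plate median or of vehicle wells; lower values mean less growth of the strain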
Details: S. cerevisiae deletion strains, growth OD

Measured: normalized growth

Cc1cc(Br)c(NC(=O)C(Cl)(Cl)Cl)c(Br)c1
active: locus YAL013W, strain DEP1, hits give low values 0.917 | locus YBR229C, strain ROT2, hits give low values 0.911 | locus YGR078C, strain PAC10, hits give low values 0.905 | locus YHR030C, strain SLT2, hits give low values 0.592 | locus YHR087W, strain rtc3, hits give low values 0.899 | locus YLR039C, strain RIC1, hits give low values 0.538 | locus YLR058C, strain SHM2 (second series), hits give low values 0.907 | locus YLR085C, strain ARP6, hits give low values 0.73 | locus YLR262C, strain YPT6, hits give low values 0.579 | locus YMR219W, strain ESC1, hits give low values 0.933 | locus YMR307W, strain GAS1, hits give low values 0.648 | locus YNL322C, strain KRE1, hits give low values 0.94 | locus YOL006C, strain TOP1, hits give low values 0.615
inactive: locus YDL101C, strain DUN1, hits give low values 0.936 | locus YDR150W, strain NUM1, hits give low values 0.909 | locus YEL061C, strain CIN8, hits give low values 0.93 | locus YJR043C, strain POL32, hits give low values 0.927 | locus YJR075W, strain HOC1, hits give low values 0.923 | locus YKL190W, strain CNB1, hits give low values 0.958 | locus YML094W, strain GIM5, hits give low values 0.944 | locus YMR263W, strain SAP30, hits give low values 0.96 | locus YNL153C, strain GIM3, hits give low values 0.947 | locus YNL298W, strain CLA4 (second series), hits give low values 0.875 | locus YNR030W, strain Alg12, hits give low values 0.938 | locus YPL055C, strain LGE1, hits give low values 0.919 | locus YPL241C, strain CIN2, hits give low values 0.939 | locus YPR135W, strain CTF4, hits give low values 0.736
